# Source: PubChem BioAssay
# Active and inactive are the calls of the source. Unless noted, how the calls were made is not given here.
# Experiments:
# [1] = test system: Wnt5a (protein binding on small-molecule microarray); assay: Wnt5a binders on small-molecule microarray, primary screen, biophysical, 635/667 nm fluorescence (AID 1142); conditions: 635 nm fluorescence, higher = more signal;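 further: fluorescence read at 667 nm with signal to noise per printed feature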
# [2] = cell viability in Huh7 cells, primary screen, cytotoxicity control for HCV replication inhibitor project, CellTiter-Glo luminescence, basal, 48 h (AID 1143); conditions: Huh7 HCV replicon, higher = more signal, called active from +8 up or from −8 down;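 further: Huh7 hepatoma cells carrying a hepatitis C replication reporter with no stimulus; test concentration not given here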
# [3] = P. aeruginosa biofilm formation inhibitors, primary screen, PAO1 strain, BacTiter-Glo luminescence, LB-PBS (AID 1144); conditions: 12 h, higher = more signal
# [4] = CREB reporter modulators without forskolin, primary screen, cell-based, PC12, CRE-LacZ reporter, unstimulated (AID 1145); conditions: no forskolin, luminescence, 4.5 h, higher = more signal, called active from +8 up or from −8 down
# [5] = CREB reporter modulators under forskolin, primary screen, cell-based, PC12, CRE-LacZ reporter, forskolin-stimulated (AID 1146); conditions: luminescence, 4.5 h, higher = more signal, called active from +8 up or from −8 down;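 further: PC12 cells with 6xCRE LacZ reporter stimulated by forskolin 10 µM; beta-galactosidase reporter signal reflecting CREB driven transcription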
# [6] = molecular target: Streptavidin (Streptomyces avidinii) (UniProt P22629); assay: streptavidin binders on small-molecule microarray, primary screen, artefact control for SMM compound annotation, biophysical, 635/667 nm fluorescence (AID 1147); conditions: streptavidin binding, higher = more signal;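 further: signal reflects streptavidin binding to arrayed compounds as a control protein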
# Sequence of Streptavidin (Streptomyces avidinii) (P22629 whole entry, looked up): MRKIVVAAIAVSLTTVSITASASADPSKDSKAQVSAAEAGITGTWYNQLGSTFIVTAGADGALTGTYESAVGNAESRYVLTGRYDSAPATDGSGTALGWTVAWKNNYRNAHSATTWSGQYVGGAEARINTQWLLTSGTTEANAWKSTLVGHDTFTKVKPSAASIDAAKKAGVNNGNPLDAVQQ
# [7] = small-molecule binders of probe aInhba, primary screen, biochemical, small-molecule microarray, 635/667 nm fluorescence (AID 1148); conditions: higher = more signal;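 further: score merges 667nm spot fluorescence with signal-to-noise for antibody binding to printed compounds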
# Torsin-1A (Homo sapiens) [8] = molecular target: Torsin-1A (Homo sapiens) (UniProt O14656); assay: torsin A binders from cell lysate, primary screen, small-molecule microarray, wild-type, 635/667 nm (AID 1149); conditions: COS7 hTOR1A-WT lysate, 635 nm fluorescence, higher = more signal
# Sequence of Torsin-1A (Homo sapiens) (O14656 whole entry, looked up): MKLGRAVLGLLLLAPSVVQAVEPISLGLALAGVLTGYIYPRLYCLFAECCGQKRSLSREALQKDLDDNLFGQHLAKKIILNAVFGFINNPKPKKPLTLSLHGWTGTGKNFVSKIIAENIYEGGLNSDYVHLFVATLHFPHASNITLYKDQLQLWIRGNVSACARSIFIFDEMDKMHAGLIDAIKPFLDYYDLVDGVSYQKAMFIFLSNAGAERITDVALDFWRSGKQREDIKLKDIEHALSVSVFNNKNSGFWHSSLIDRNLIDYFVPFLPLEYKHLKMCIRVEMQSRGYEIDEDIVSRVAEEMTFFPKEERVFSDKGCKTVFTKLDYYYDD
# Torsin-1A (Homo sapiens) [9] = molecular target: Torsin-1A (Homo sapiens) (UniProt O14656); assay: small-molecule binders of mutant TOR1A in lysate, primary screen, cell lysate, small-molecule microarray, COS7 lysate, 635/667 nm fluorescence (AID 1150); conditions: COS7 hTOR1A mutant lysate, 635 nm fluorescence, higher = more signal;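 further: score pools 667 nm emission and signal to noise measuring lysate protein binding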
# [10] = test system: Sonic hedgehog protein (Shh); assay: small-molecule binders of Shh protein, primary screen, biochemical, small-molecule microarray, 635/667 nm fluorescence (AID 1151); conditions: small-molecule microarray binding, 635 nm fluorescence; higher = more signal;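 further: Shh protein binding to compounds spotted on small-molecule microarray slides; score combines spot fluorescence intensity with signal-to-noise across triplicate slides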
SMILES,composite z-score [1],z-score [2],z-score [3],z-score [4],z-score [5],composite z-score [6],composite z-score [7],composite z-score (Torsin-1A (Homo sapiens) [8]),composite z-score (Torsin-1A (Homo sapiens) [9]),composite z-score [10]
CC(C)[Si]1(C(C)C)OCc2cc(-c3ccc(-c4ccc(Cl)c(Cl)c4)o3)nc(-c3ccccc3)c21,-0.345,-0.243 (inactive),-0.543 (inactive),0.484 (inactive),-0.272 (inactive),-0.832,-0.295,-0.193,-1.15,-0.128
CC(C)N1C(=O)c2ccccc2[C@@H](C(=O)NCCN2CCOCC2)[C@@H]1c1ccc(CO)cc1,-1.15,0.179 (inactive),-0.0165 (inactive),0.324 (inactive),-0.107 (inactive),-1.14,-0.238,-3.17,-1.46,-1.49
CC(C)C(O)C1C=CC2C(=O)N(c3ccccc3)C(=O)C2N1Nc1ccccc1 (stereo not given),0.271,-3.03 (inactive),-1.35 (inactive),0.819 (inactive),0.418 (inactive),0.874,0.0756,0.64,0.923,1.04
COC(=O)[C@]1(CCS(=O)(=O)c2ccccc2)N=C(c2ccc(OCCCO)cc2)O[C@@H]1c1ccccc1N=[N+]=[N-],1.21,-3.71 (inactive),-0.731 (inactive),2.42 (inactive),-0.889 (inactive),1.39,0.438,0.588,0.453,2.09
Oc1ccc2cc[n+](Cc3cc4c(cc3Br)OCO4)cc2c1,-0.388,-0.501 (inactive),-0.23 (inactive),-0.788 (inactive),-0.639 (inactive),-0.909,-0.224,-0.896,-0.49,-0.598
COC(=O)[C@@]1(Cc2ccc(OC)cc2)[C@H]2c3cc(C(=O)N4CCCC4)n(CCc4c[nH]c5ccc(O)cc45)c3C[C@H]2CN1C(=O)c1ccccc1,0.431,-0.759 (inactive),0.34 (inactive),0.587 (inactive),-0.397 (inactive),0.971,0.192,0.132,0.318,-0.229
CC(C)NC(=O)[C@@]1(c2ccc([N+](=O)[O-])cc2)CC(=O)N(C2CCCCC2)[C@@H]1c1ccc(CO)cc1,0.34,-2.26 (inactive),-0.177 (inactive),1.09 (inactive),-0.0351 (inactive),0.119,-0.12,0.574,0.5,1.68
C[N+](C)(C)CCCCCCNC(=O)[C@@H]1C[C@@H]2C(=O)N3CCC[C@H]3C(=O)N2[C@@H]1c1ccc(O)cc1,0.311,0.143 (inactive),-0.573 (inactive),-0.663 (inactive),-0.62 (inactive),-0.31,-0.0762,1.25,1.15,2.12
C=C[C@H]1C(C(=O)OCC)=CC[C@@H](c2ccccc2)N1S(=O)(=O)c1ccc(C)cc1,0.197,-4.68 (inactive),-0.376 (inactive),-0.0137 (inactive),0.299 (inactive),0.767,0.13,0.683,0.508,0.056
[N-]=[N+]=Nc1ccccc1C[C@@]1(C(=O)NCCN2CCOCC2)N=C(c2ccc(OCCCO)cc2)O[C@@H]1c1ccccc1N=[N+]=[N-],0.734,-4.82 (inactive),1.52 (inactive),0.512 (inactive),-1.83 (inactive),0.425,0.518,0.801,-0.283,0.201
CC[C@@H]1O[Si](C(C)C)(C(C)C)c2c1cc(-c1cc(C)c(OC)c(C)c1)nc2-c1ccc(Oc2ccccc2)cc1,-0.216,0.0485 (inactive),-0.523 (inactive),-0.491 (inactive),0.316 (inactive),-0.21,-0.231,-0.851,-0.542,0.305
C=CCNC(=O)[C@@H]1[C@H]2C(=O)O[C@H](c3ccccc3)[C@H](c3ccccc3)N2[C@H](c2ccccc2OCCO)[C@@]12C(=O)Nc1ccc(C#CCCO)cc12,0.27,-3.75 (inactive),-1.2 (inactive),-1.7 (inactive),-1.17 (inactive),-0.158,0.0111,0.188,0.527,2.03
C=CCOC(=O)[C@@]1(Cc2ccccc2)C[C@H]2CO[C@H](c3ccc(OC)cc3)N2C1=O,-0.0728,-1.08 (inactive),0.572 (inactive),2.72 (inactive),0.892 (inactive),0.911,-0.0719,0.91,0.456,0.235
COc1ccc([Si](C)(C)[C@H]2[C@H](CC(=O)N3Cc4ccccc4C[C@H]3CO)O[C@@]3(C(=O)N(Cc4ccc(N5CCOC5=O)cc4)c4ccccc43)[C@@H]2C)cc1,-0.0993,-3.64 (inactive),-0.3 (inactive),1.38 (inactive),-1.01 (inactive),-0.0564,-0.176,0.787,0.438,2.05
CCCCCCCCCC(O)C1C=CC2C(=O)N(c3ccccc3)C(=O)C2N1Nc1cc(OC)c(OC)c(OC)c1 (stereo not given),-0.128,-4.06 (inactive),0.123 (inactive),0.815 (inactive),-0.262 (inactive),0.581,-0.0334,-1.45,-0.241,-0.511
CC[C@@H]1C=C(C(=O)O)[C@H](c2ccc(C#N)cc2)N1S(=O)(=O)c1ccc(C)cc1,0.413,-0.857 (inactive),0.24 (inactive),-0.975 (inactive),-0.397 (inactive),0.569,-0.157,1.26,1.65,0.0698
